Compound activity: PubChem, National Center for Advancing Translational Sciences (NCATS)
A selection: hits, their analogues and other compounds. The true share with any hit is near 21%.
Pf growth 96h – inhibits malaria parasite growth, 96 h | Potency, µM (top dose mostly 28.7 µM), usual class: inhibitors | P. falciparum luciferase reporter growth, 96 h | AID 504834 | actives 6.9% (n = 320,000)
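Compounds incubated with erythrocytes infected by luciferase-expressing P. falciparum (2% hematocrit, 0.05% parasitemia final) for 96 hours, 37 C in 5% CO2. Growth inhibition scored as decreased luciferase luminescence.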
CHX counter – counter-screen hit for Shiga toxin inhibitors, cycloheximide. max response, %. cell reporter, cycloheximide protein synthesis inhibition counterscreen. AID 2314. actives 12% (n = 300,000); in the data active = max response mostly above about 13%, no sharp cut-off; inactive = mostly below about 14%; note: read at 38.3 µM for the half of the compounds with a filed dose
HCMV antiviral – inhibitors of human cytomegalovirus. HFF cells, HCMV-luciferase reporter, 72 h; hits give low values. activity change, negative = inhibition, % at 57.5 µM. actives 4.5% (n = 410,000). AID 1259415; in the data active = activity change below about -60%; inconclusive = no clear call, values can overlap the other calls; inactive = above about -39%
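Luciferase read-out from HCMV-luciferase-infected HFFs (MOI 1 PFU/cell) 72 h post infection at 37C; compounds added after 16 h cell attachment; activity normalized between buffer-only basal and Salinomycin (10uM) inhibitor controls.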
HCV inh – HCV inhibition; Huh7.5.1 HCVcc-Cre infection, luciferase reporter, 44 h; Potency, µM (highest dose often 41.8 µM), actives largely listed as inhibitors; actives 3.4% (n = 340,000); AID 651820
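Seed cells (1,000/well) for 4 h; treat with compound and infect with HCVcc-Cre, moi about 0.5. Incubate 44 h, then detect luciferase activity.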
Pf growth 48h – P. falciparum growth inhibition at 48 hours (one generation); P. falciparum luciferase growth in erythrocytes, 48 h; Potency, µM (doses to about 28.7 µM), hits mostly inhibitors; actives 5.9% (n = 310,000); AID 504832
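Erythrocytes infected with P. falciparum carrying an integrated firefly luciferase reporter (2% hematocrit, 0.1% parasitemia final) were exposed to compounds in RPMI 1640 with 0.5% Albumax at 37 C, 5% CO2. Growth inhibition was scored as reduced luminescence.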
Shiga toxin inh – blocks Shiga toxin action in Vero cells; Vero cells, Shiga toxin protein synthesis inhibition reporter; inhibition, % at 38.7 µM; actives 9.2% (n = 290,000); AID 2315; in the data active = inhibition mostly above about 28%, no sharp cut-off; inactive = mostly below about 43%
A number is an active result; [ ] = another dose, or the depositor's remark. Unless noted, calls come from the whole dose curve; as a rule, active = well fitted inhibition curve with a large enough effect; inconclusive = small, poorly fitted or top-dose-only effect, or another doubt; inactive = no such curve, though single readings can be large or run the other way.

`C=C(C)COc1ccc(-c2nc(N)nc(C(F)(F)F)c2-c2ccc(OC)cc2)c(O)c1` gave Pf growth 96h 2.1µM, CHX counter inactive, HCMV antiviral inactive, HCV inh inconclusive, Pf growth 48h 2.9µM and Shiga toxin inh inactive.
For CSCC[C@H](NC(=O)[C@@H]1Cc2ccccc2CN1)C(=O)Nc1ccc2c(c1)OCO2 the results were Pf growth 96h inconclusive, CHX counter 48.1, HCMV antiviral inactive, HCV inh inactive, Pf growth 48h 9.28µM and Shiga toxin inh inactive.
O=C(c1ccc(S(=O)(=O)Cc2ccccc2F)c([N+](=O)[O-])c1)N1CCCCCC1 was read as Pf growth 96h inconclusive, CHX counter inactive, HCMV antiviral inconclusive, HCV inh inconclusive, Pf growth 48h inconclusive and Shiga toxin inh inactive.
Screening COc1cccc(OCc2nc3ccccc3n2C)c1 returned HCMV antiviral inactive.
Screening CCOc1ccc(NC(=O)/C(C#N)=C\c2ccc(-c3ccc(Cl)cc3)o2)cc1 returned HCMV antiviral inactive.
For CCOC(=O)C1=C(COC(=O)/C=C/c2ccccc2)NC(=O)NC1C (stereo unspecified) the results were Pf growth 96h inactive, HCMV antiviral inactive, HCV inh inconclusive and Pf growth 48h inactive.
For CC(C)(C)c1nc2c(Br)cc(Br)cc2c(=O)o1 the results were Pf growth 96h 0.37µM, CHX counter inactive, HCMV antiviral inactive, HCV inh inactive, Pf growth 48h inactive and Shiga toxin inh inactive.
Screening CCOC(=O)N1CCN(C(=O)c2ccc3c(c2)N(C)C(=O)/C(=C\c2ccc(OCC)c(OC)c2)S3)CC1 returned Pf growth 96h inactive, CHX counter inactive, HCMV antiviral inconclusive, HCV inh 10µM, Pf growth 48h 1.17µM and Shiga toxin inh inactive.
For O=S(=O)(c1ccc(N2CCN(S(=O)(=O)c3ccc4c(c3)OCCO4)CC2)nc1)N1CCCC1 the results were Pf growth 96h inactive, CHX counter inactive, HCMV antiviral inactive, HCV inh inactive, Pf growth 48h 13µM and Shiga toxin inh inactive.
For CC(=Nc1ccccc1)C1=C(O)CSC1=O the results were Pf growth 96h inactive, CHX counter 32, HCMV antiviral inactive, HCV inh inactive and Shiga toxin inh inactive.
Screening CCn1ncc([N+](=O)[O-])c1C(=O)Nc1ccc(C)c(C)c1 returned Pf growth 96h inconclusive, CHX counter inactive, HCMV antiviral inactive, HCV inh inactive, Pf growth 48h inactive and Shiga toxin inh inactive.
For CC(Sc1ncn[nH]1)C(=O)c1c(N)n(C)c(=O)n(C)c1=O (stereo unspecified) the results were Pf growth 96h inactive, HCMV antiviral inactive, HCV inh inactive and Pf growth 48h inactive.
CCc1noc(C)c1C(=O)NC1CCCc2c1cnn2-c1cc(C)cc(C)c1 (stereo unspecified) was read as Pf growth 96h inactive, CHX counter 33.7, HCMV antiviral inactive, HCV inh inactive, Pf growth 48h inconclusive and Shiga toxin inh inactive.
CC(C)c1ccc(C(=O)Nc2cccnc2)cc1 was read as Pf growth 96h 10µM, CHX counter 36, HCMV antiviral inactive, HCV inh inactive and Pf growth 48h inactive.
`O=C(N/N=C/c1ccc(Sc2nc3ccccc3s2)c([N+](=O)[O-])c1)c1ccccn1` gave Pf growth 96h 10µM, CHX counter inactive, HCMV antiviral inactive, HCV inh inconclusive, Pf growth 48h inconclusive and Shiga toxin inh inactive.
`CCCOc1ccc(Oc2nc(NCC(C)C)nc(N(C)C)n2)nn1` gave HCMV antiviral inactive.
Screening CCCCn1cnc2c([nH]c3cc(OC)ccc32)c1=O returned Pf growth 96h inactive, CHX counter inactive, HCMV antiviral inactive, HCV inh inconclusive, Pf growth 48h inactive and Shiga toxin inh inactive.
`Cc1ccccc1C(=O)N1CCc2cc(-c3nc(NC(=O)Cc4ccc5c(c4)OCO5)sc3C)ccc21` gave Pf growth 96h inactive, CHX counter inactive, HCV inh 3.16µM, Pf growth 48h inconclusive and Shiga toxin inh inactive.
Screening C=CCNc1ncnc2ccccc12 returned Pf growth 96h inactive, CHX counter inactive, HCMV antiviral inactive, HCV inh inactive, Pf growth 48h inactive and Shiga toxin inh inactive.
Screening COc1ccc(-c2cc(N3C(=O)Nc4ccccc4N3O)n[nH]2)cc1OC returned Pf growth 96h inactive, CHX counter 13, HCMV antiviral inactive, HCV inh inactive, Pf growth 48h inactive and Shiga toxin inh inactive.
`CSCCC(NC(=O)c1ccccc1Cl)C(=O)Nc1cccc(S(=O)(=O)N2CCCC2)c1` (stereo unspecified) gave Pf growth 96h inconclusive, HCMV antiviral inactive, HCV inh inactive and Pf growth 48h 11.7µM.
Screening CC(C)c1ccc(CNc2nc(-c3ccco3)nn2S(=O)(=O)c2ccc(F)cc2)cc1 returned HCMV antiviral inactive.
Screening COc1ccc(/C=N/N2C(=N)SCC2=O)cc1 returned Pf growth 96h inactive, CHX counter 14, HCMV antiviral inactive, HCV inh inactive, Pf growth 48h inactive and Shiga toxin inh inactive.
For O=C1ON=C(c2ccccc2)/C1=C/c1ccc(-c2ccccc2[N+](=O)[O-])o1 the results were Pf growth 96h 8.3µM, CHX counter inactive, HCMV antiviral -98, HCV inh inactive, Pf growth 48h inconclusive and Shiga toxin inh inactive.
Screening CCCCCN(C(=O)CCC(=O)OCc1ccc(Cl)cc1Cl)c1c(N)n(CCCC)c(=O)[nH]c1=O returned Pf growth 96h inactive, HCMV antiviral inactive, HCV inh inconclusive and Pf growth 48h inconclusive.
COC(=O)c1sc(NC(=S)NC(=O)c2ccccc2)nc1C was read as Pf growth 96h inconclusive, CHX counter 26, HCMV antiviral inactive, HCV inh inactive, Pf growth 48h inactive and Shiga toxin inh inactive.
Screening Cc1ccc(-c2csc(NC(=O)COc3ccc(N(C)S(=O)(=O)c4ccc(C)cc4)cc3)n2)cc1 returned Pf growth 96h inconclusive, CHX counter inactive, HCMV antiviral inconclusive, HCV inh 7.9µM, Pf growth 48h inconclusive and Shiga toxin inh inactive.
For CC(C)C[C@@H]1COc2cccc(N3CCCCC3)c2S(=O)(=O)N1 the results were HCMV antiviral inactive.
`O=C1N/C(=C/c2ccc(Br)s2)C(=O)N1c1ccccc1` gave Pf growth 96h inactive, CHX counter 16.0, HCMV antiviral -62.0, HCV inh inactive, Pf growth 48h inactive and Shiga toxin inh 65.3.
